Results: ChEMBL document CHEMBL3988442, “University of Dundee, Small-Polar-MMV Screening Library” (2021)
In all, about 48,000 compounds went through this assay and about 13,000 (27%) showed an effect of 50% or more. This is one part of the list.

The compounds below were run on Wolbachia pipientis (assay: Anti-Wolbachia Cell-Based Screen). Settings: 5 µM.
Type: functional
Parameters: scale not given: in the data most compounds retested in dose-response had high values

SMILES | Percent Effect [%]
Cc1nc(C)n(CC2CCCN2Cc2ncc(-c3ccccc3)o2)n1 (configuration not stated) | 119.8
Cc1ccc2c(n1)N(CC(C)C)CCN(C(=O)Cc1ccccn1)C2.O=C(O)C(F)(F)F.O=C(O)C(F)(F)F | 1.939
CC(C)NC(=O)N1CC(=O)c2sc(NC3CCCCC3)nc2C1 | 121.6
Cc1cc(C)c2nc(CNC3CCNC3=O)cc(O)c2c1 (configuration not stated) | -8.98
O=C1CC(N(C(=O)COc2ccc(F)cc2F)C2CC2)C(=O)N1 (configuration not stated) | 87.23
CS(=O)(=O)N1CCC(C(=O)NCCNc2ncccn2)CC1 | -2.901
CNC(=O)C1(c2cnccn2)CCCN1C(=O)c1cccnc1OC (configuration not stated) | 97.1
COc1ccc(S(=O)(=O)NCC(O)c2sccc2C)cc1Cl (configuration not stated) | 7.194
O=C(NCCn1nc2ccccn2c1=O)c1cc(-c2ccccc2)[nH]n1 | 1.619
Cc1ccc(CN2CCC(n3cc(CN4CCC(O)CC4)nn3)CC2)s1 | -6.735
COc1ccccc1N1CC(NC(=O)Cn2cc(C(C)C)nn2)CC1=O (configuration not stated) | 82.88
CCCc1n[nH]c(=O)n1Cc1ccccc1F | -4.193
CCCc1noc(CN2CCN(CCC(C)C)CC2)n1 | 7.482
O=C(Nc1ccccc1OCCc1ccccn1)N1CC[C@@H](O)C1 | 116.1
O=S(=O)(Nc1cnc(N2CCCC2)nc1)c1ccc(C(F)(F)F)cc1 | 2.34
O=C(NC[C@H]1CC[C@H](c2nnc(-c3cccnc3)o2)CC1)C1CC1 | 169.2
CC(C)Sc1ccc(C(C)NC(=O)CNS(C)(=O)=O)cc1 (configuration not stated) | -8.082
COCCN1CCC(NC(=O)Nc2cccc(F)c2)C1 (configuration not stated) | -22.85
c1cc(CNCc2ccnc(N3CCCCC3)c2)c2c(c1)OCCCO2 | -27.55
CC(C)c1n[nH]c(C2CN(Cc3ccno3)CCO2)n1 (configuration not stated) | 2.718
O=C(NC1CC(=O)N(C2Cc3ccccc3C2)C1)c1ccoc1 (configuration not stated) | -3.995
CCn1nnc2c1C(COCCN(C)C)CN(S(=O)(=O)CC)C2.O=C(O)C(F)(F)F (configuration not stated) | -14.6
CSc1nnc(C2CCN(C(=O)N3CCCC3)CC2)n1C(C)C | 114
Cc1cc(N(C)CCCn2cccn2)nc(N)n1 | 93.8
COc1ccc(CN2C[C@H]3CN(C(=O)c4ccno4)CCN3C2=O)cc1 | -1.817
C=C(C)COc1cccc(C(=O)N2CCC3(CC2)CN(C)CCN3C)c1 | -0.7727

SMILES | Percent Effect [%]
CCC(CNC(=O)NCc1cc[nH]n1)N1CCCC1 (configuration not stated) | 2.082
CCC(C)N(Cc1ccncc1)Cc1ccccc1Cn1cccn1 (configuration not stated) | 4.156
CC(=O)N1CCCC1c1ccc(C(=O)N2CCOCC2)s1 (configuration not stated) | -4.925
Cc1ccccc1-c1ncc(CNCc2csc(C(C)C)n2)s1 | -1.637
COCCc1noc(CN2CCc3nn(C(C)C)c(=O)cc3C2)n1 | 0.5745
Cn1ccc(C(=O)NCc2ccccc2Cn2ccnc2)cc1=O | -5.249
Cc1cccc(N2N=C(C(=O)NC(C)CCc3ccco3)CCC2=O)c1 (configuration not stated) | 5.008
CCN(Cc1cccc(Cl)c1)Cn1nc(C)c2c(C)onc2c1=O | 4.514
NC(=O)c1ccc(S(=O)(=O)NC(=O)COc2ccc3c(c2)CCC3)cc1 | -8.361
Cc1ncc2c(n1)CN(CCOCC(F)(F)F)CC2 | -8.792
O=C(CN1CCOC1=O)N1CCc2nnc(-c3ccccc3)n2CC1 | 3.396
Cc1cc(F)ccc1CNCc1cccc(C(=O)N2CCCC2)c1 | 100.5
Cc1cc(-n2cccn2)ccc1CN1C[C@@H](CN(C)C)[C@@H](CO)C1 | 14.35
COc1ccc(CC(=O)N2C[C@@H]3COC[C@]3(CN(C)C)C2)cc1.O=C(O)C(F)(F)F | 1.592
CCCC(O)CN1CCC(=O)N(CCOC)Cc2cc3c(cc21)OCO3 (configuration not stated) | 110.9
Cc1cc(C)cc(CN2CCN(Cc3ccc4nonc4c3)CC2=O)c1 | -1.635
Cc1noc(-c2ccnc(N3CCCN(C4CCOCC4)CC3)c2)n1 | -8.48
COCC(NC(=O)NCc1cccc(Cl)c1)c1ccco1 (configuration not stated) | 4.656
CCOCCCNC(=O)CCSCc1csc(C)n1 | 4.852
Cn1cc(S(=O)(=O)N2CCCC(Cn3cncn3)C2)cn1 (configuration not stated) | 7.015
c1sc(C2CCCCC2)nc1CN1CCn2c(nnc2C2CC2)C1 | 99.95
CC(C)c1nc(C2CCCN(Cc3nnc(C4CC4)o3)C2)no1 (configuration not stated) | -2.987
CCn1cnnc1C1CCN(C(=O)c2cc(C)n(CC)c2C)CC1 | 80.75
O=C(NCc1ccco1)C1CCCN1Cc1nc(-c2ccco2)no1 (configuration not stated) | -1.216
Cc1n[nH]c(C)c1-c1nccnc1CC1CCNC1 (configuration not stated) | 100.9
CCC(NCc1ncc[nH]1)c1nc(C(F)(F)F)cs1 (configuration not stated) | -16.74

SMILES | Percent Effect [%]
CNS(=O)(=O)Cc1cccc(CNc2ccc(Cl)cn2)c1 | 7.116
O=C(O)c1csc(S(=O)(=O)N2CCCc3ccc(F)cc32)c1 | -8.72
Cc1nccc([C@@H]2C[C@@H]3CCN(S(=O)(=O)N(C)C)C[C@H]3O2)n1 | 88.34
Cc1cc(C)n(C(=O)Cn2nc(C)c(I)c2C)n1 | 66.77
NC(=O)C1CCN(C(=O)C2SCCc3sccc32)CC1 (configuration not stated) | -9.27
CNC(=O)NC(=O)CSc1ccc2c(c1)CCC2 | -2.658
O=C(NCc1cnc2n1CCN(Cc1ccsc1)CC2)C1CCC1.O=C(O)C(F)(F)F | -9.045
Cn1cc(C(=O)NC2CCN(C(=O)NCC3CCSCC3)CC2)cn1 | -0.1776
O=C(O)C(F)(F)F.O=C(c1cnccn1)N1CCCC2(CCN(Cc3ccsc3)CC2)C1 | 106.6
CC(C)Oc1ccccc1OCCN1C(=O)CCNC1=O | 102.7
CC(=O)N1CCCN(CCn2nc3ccccn3c2=O)CC1 | 104.1
Cc1nc(C(C)C)sc1C(=O)NS(=O)(=O)c1ccc(C#N)cc1 | -14.12
O=C(O)C(F)(F)F.O=C(c1ccoc1)N1CCC2(CC1)COC(COc1ccccn1)C2 (configuration not stated) | 19.26
CC(=O)NCc1nnn2c1CN(c1ncccn1)CCC2 | 96.74
Cc1ccc(CC(=O)N2CCn3cc(Cn4cncn4)nc3C2)cc1 | 8.244
CC(C)(C)C(=O)NCc1cnn2ccccc12 | -7.626
COCCC(=O)N1CCC2(CCN(Cc3cccc(F)c3)C2)C1 (configuration not stated) | 0.08604
CCC(CNS(N)(=O)=O)Oc1ccccc1F (configuration not stated) | -4.298
O=C([C@@H]1CCO[C@@H]2CCN(CC3CCOCC3)C[C@H]21)N1CCCC1 | -12.21
CS(=O)(=O)NC1CCCN(C(=O)c2cccnc2)C1 (configuration not stated) | 108.4
Cc1ccc(CC(=O)NCC(O)c2cccc(C(F)(F)F)c2)cn1 (configuration not stated) | -12.46
Cn1ccc(N2CCCC(NC(=O)c3ccc(Cl)o3)C2=O)n1 (configuration not stated) | -25.47
COc1ccccc1[C@@H]1CN(Cc2cc(C(C)(C)C)[nH]n2)C[C@H]1C(=O)O | -3.476
Cc1nnc(NCc2ccc(SC(F)F)cc2)o1 | -21.33
CN(C)C(=O)CN1C(=O)[C@H]2CC[C@@H]1CN(Cc1ccccc1C#N)C2 | -21.45
Cc1cc(CNC(=O)Nc2cccc(COCCOC(C)C)c2)no1 | 4.138

SMILES | Percent Effect [%]
Cc1cn[nH]c1C1CCCCN1C(=O)CCN1CCCCCC1 (configuration not stated) | -3.23
CC(C)(Cn1cnc(-c2ccccc2)c1-c1ccco1)N1CCOCC1 | 0.7687
CSc1ncc(CN2CC(Oc3c(C)cccc3C)C2)cn1 | -6.082
Cc1nnc(CN2CCN(C)C3(CCC(=O)N(CCO)CC3)C2)s1 (configuration not stated) | 5.792
Cc1nc2sccn2c1C(=O)N1CCc2[nH]cnc2C1 | -1.15
COCCn1cnc(-c2nc(C(=O)N3CCOCC3)c3ccccn23)c1 | -9.685
Cc1ncsc1CCN(C)C(=O)CN1CCOC1=O | 2.507
CCc1ccc(S(=O)(=O)N2CCCC(c3ncc[nH]3)C2)s1 (configuration not stated) | -13.86
CCC(O)CN1CCN(C(=O)c2cccc3[nH]ncc23)CC1 (configuration not stated) | 10.02
Fc1ccc(CN2CCC3(CC2)CCN(Cc2nccs2)CC3)cc1.O=C(O)C(F)(F)F.O=C(O)C(F)(F)F | 3.556
CCCn1nnnc1CSCc1cn2c(C)cccc2n1 | 8.521
CCOC(C)c1nc(Cn2cc(C(=O)NC)ccc2=O)cs1 (configuration not stated) | -7.956
CNC(=O)[C@@]12CCO[C@@H]1CCN(S(=O)(=O)c1cc(C)cc(C)c1)C2 | 11.27
c1cc(-c2c[nH]c([C@@H]3COCCN3Cc3ncc[nH]3)n2)ccn1 | -5.75
OC(CN1CCC(c2ccn[nH]2)CC1)c1ccc(F)cc1 (configuration not stated) | 112.6
CCCc1cc(C(=O)NCCn2nc3ccccn3c2=O)[nH]n1 | 0.6756
O=C(O)C(F)(F)F.O=C(c1cscn1)N1CC[C@@H]2[C@@H]1CCN2C1CCOC1 (some centres not stated) | 99.27
Cc1cc(C(=O)N2CCCC(C)C2)ccc1NCC(=O)N1CCOCC1 (configuration not stated) | 106.6
Cn1nc(C(=O)N2CCCCCC2)cc1NC(=O)c1ccccc1 | 99.88
CCn1ncc2c1CN(C(=O)Cc1ccccn1)CC2COC.O=C(O)C(F)(F)F.O=C(O)C(F)(F)F (configuration not stated) | -10.79
COc1ccc(N2CCC(N3CCOC(C(F)(F)F)C3)CC2)cc1 (configuration not stated) | 26.01
CN(C)c1ccc(C(=O)N2CCCC(n3cncn3)C2)nn1 (configuration not stated) | 102.9
CCN(CC)C(=O)CCNC(=O)N1CCC(c2ccccc2)C1 (configuration not stated) | 4.092
CN(Cc1ccccc1)CC(C)(C)NC(=O)c1cnns1 | -3.698
